From PubChem BioAssay (NCATS)
Inconclusive results are not listed. Entries that show only a call come without a potency. Values without a mark were called inactive. The source made the active and inactive calls. Calls come from the whole dose curve; as a rule, active = well fitted curve in the direction sought with a large enough effect; inconclusive = small, poorly fitted or top-dose-only effect, or another doubt; inactive = no such curve, though single readings can be large; an effect the other way counts as inactive or inconclusive.

Tests used:
[1] = biological target: Rap guanine nucleotide exchange factor 3 (Homo sapiens) (UniProt O95398); assay: Confirmatory qHTS for antagonist of cAMP-regulated guanine nucleotide exchange factor 3 (EPAC1) (AID 1645880); note: nearly all actives have a fitted effect of over 55% in size; note: potency is the fitted concentration of half-maximal effect
In short: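 Nucleotide exchange uses 100 nM EPAC1, 250 nM RAP1B-BODIPY-GDP and 50 uM GDP, with compounds in a concentration-titration series. After 5 min at room temperature, fluorescence (480 nm ex/540 nm em) is read every 5 min for 30 min. Data are normalized to control ATA and DMSO.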

[2] = biological target: Rap guanine nucleotide exchange factor 3 (Homo sapiens) (UniProt O95398); assay: Confirmatory qHTS for agonist of cAMP-regulated guanine nucleotide exchange factor 3 (EPAC1) (AID 1645881);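 note: EPAC1 catalysed release of BODIPY-GDP from Rap1B seen as fluorescence loss; nearly all actives have a fitted effect of over 75% in size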
[3] = biological target: Rap guanine nucleotide exchange factor 4 (Homo sapiens) (UniProt Q8WZA2); assay: Confirmatory qHTS for agonist of cAMP-regulated guanine nucleotide exchange factor 4 (EPAC2) (AID 1645884);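 note: nucleotide exchange releases bodipy-GDP from Rap1 and this lowers its fluorescence; nearly all actives have a fitted effect of over 65% in size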
[4] = biological target: Rap guanine nucleotide exchange factor 4 (Homo sapiens) (UniProt Q8WZA2); assay: Confirmatory qHTS for antagonist of cAMP-regulated guanine nucleotide exchange factor 4 (EPAC2) (AID 1645885); note: nearly all actives have a fitted effect of over 25% in size; note: potency is the fitted concentration of half-maximal effect
[5] = biological target: Rap guanine nucleotide exchange factor 3 (Homo sapiens) (UniProt O95398); assay: Counterscreen qHTS for antagonist of cAMP-regulated guanine nucleotide exchange factor 3 (EPAC1) (AID 1645888);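 note: fluorescence loss as bound BODIPY-GDP is released from Rap1B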
In short: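 Rap1B-BODIPY-GDP 250 nM + GDP 50 uM; cpds 7-pt, final 9.74 nM–152 uM (activator mode) or from 7.32 nM upwards (inhibitor mode); RT; FI 480/540 nm at 5 and 30 min, then ± cAMP, reread.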

Rap guanine nucleotide exchange factor 3 (Homo sapiens), sequence (O95398 whole entry, looked up): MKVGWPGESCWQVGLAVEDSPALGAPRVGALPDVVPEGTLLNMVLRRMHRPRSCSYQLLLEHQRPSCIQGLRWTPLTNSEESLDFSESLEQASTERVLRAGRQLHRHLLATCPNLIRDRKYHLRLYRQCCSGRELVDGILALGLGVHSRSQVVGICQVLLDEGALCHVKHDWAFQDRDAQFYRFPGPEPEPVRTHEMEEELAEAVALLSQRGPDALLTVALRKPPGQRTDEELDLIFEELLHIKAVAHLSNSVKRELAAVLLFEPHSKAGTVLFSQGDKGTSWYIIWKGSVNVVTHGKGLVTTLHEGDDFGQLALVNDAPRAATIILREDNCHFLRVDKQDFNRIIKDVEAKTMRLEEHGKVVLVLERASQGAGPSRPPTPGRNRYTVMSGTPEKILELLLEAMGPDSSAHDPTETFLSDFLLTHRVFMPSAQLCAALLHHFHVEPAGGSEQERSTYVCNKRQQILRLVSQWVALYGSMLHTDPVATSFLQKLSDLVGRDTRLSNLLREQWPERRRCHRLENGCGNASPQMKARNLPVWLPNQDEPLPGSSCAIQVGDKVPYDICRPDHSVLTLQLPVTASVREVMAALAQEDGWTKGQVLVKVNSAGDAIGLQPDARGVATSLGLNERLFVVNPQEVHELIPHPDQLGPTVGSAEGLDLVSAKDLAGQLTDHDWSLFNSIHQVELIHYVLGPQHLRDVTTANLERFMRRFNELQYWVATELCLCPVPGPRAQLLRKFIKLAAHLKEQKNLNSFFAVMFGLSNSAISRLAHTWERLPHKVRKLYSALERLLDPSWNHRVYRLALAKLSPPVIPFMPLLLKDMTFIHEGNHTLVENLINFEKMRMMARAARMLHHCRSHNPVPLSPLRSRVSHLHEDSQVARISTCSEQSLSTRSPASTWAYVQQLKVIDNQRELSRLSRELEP
Rap guanine nucleotide exchange factor 4 (Homo sapiens), sequence (Q8WZA2 whole entry, looked up): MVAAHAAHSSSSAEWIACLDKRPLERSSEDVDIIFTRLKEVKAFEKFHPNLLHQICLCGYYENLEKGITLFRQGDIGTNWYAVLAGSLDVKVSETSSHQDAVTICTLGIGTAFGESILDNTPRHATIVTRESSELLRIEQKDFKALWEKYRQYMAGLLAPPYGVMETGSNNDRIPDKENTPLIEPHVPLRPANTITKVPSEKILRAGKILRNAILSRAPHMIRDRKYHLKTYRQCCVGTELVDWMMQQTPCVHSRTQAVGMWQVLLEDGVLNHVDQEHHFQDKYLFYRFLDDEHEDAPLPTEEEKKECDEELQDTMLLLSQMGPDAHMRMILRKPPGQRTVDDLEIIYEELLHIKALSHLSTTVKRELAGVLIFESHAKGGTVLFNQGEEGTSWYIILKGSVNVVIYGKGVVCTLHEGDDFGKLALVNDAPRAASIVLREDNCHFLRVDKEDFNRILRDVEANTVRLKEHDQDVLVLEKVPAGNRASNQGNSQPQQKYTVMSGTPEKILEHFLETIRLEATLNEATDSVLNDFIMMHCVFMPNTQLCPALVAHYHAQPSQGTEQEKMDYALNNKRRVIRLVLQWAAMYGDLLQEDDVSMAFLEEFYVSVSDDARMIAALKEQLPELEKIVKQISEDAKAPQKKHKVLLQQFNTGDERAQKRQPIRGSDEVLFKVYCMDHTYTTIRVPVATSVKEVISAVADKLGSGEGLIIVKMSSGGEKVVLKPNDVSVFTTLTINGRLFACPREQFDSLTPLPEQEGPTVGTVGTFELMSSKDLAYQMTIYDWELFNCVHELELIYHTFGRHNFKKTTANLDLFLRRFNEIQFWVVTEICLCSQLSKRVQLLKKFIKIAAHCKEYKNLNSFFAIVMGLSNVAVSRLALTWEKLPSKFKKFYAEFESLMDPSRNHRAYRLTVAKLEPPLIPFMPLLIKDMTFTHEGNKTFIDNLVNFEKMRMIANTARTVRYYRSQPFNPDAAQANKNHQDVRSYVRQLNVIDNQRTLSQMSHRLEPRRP

Row | SMILES | Potency [1] | Potency [2] | Potency [3] | Potency [4] | Potency [5] | activation [3] | activity change, negative = inhibition [5] | outcome [4]
1 | COc1cc(Nc2nc(SCc3cccc(Cl)c3)nc3ccccc23)cc(OC)c1 | inactive | inactive | inactive | 0.151 µM (active) | inactive | – | – | –
2 | COc1cc(S(=O)(=O)Nc2ccc(C)cc2)ccc1N=Cc1c(C)c(C#N)c(=O)n(C)c1O | inactive | inactive | inactive | inactive | inactive | – | – | –
3 | CCCCn1c(N)c(N(CCOC)C(=O)c2ccc(C)c(S(=O)(=O)N3CCCCC3)c2)c(=O)[nH]c1=O | inactive | inactive | inactive | inactive | inactive | – | – | –
4 | Cc1ccc(C(=O)ONc2ccc(N=NC(=O)c3ccccc3O)cc2)cc1 | 7.57 µM (active) | inactive | inactive | inactive | inactive | – | – | –
5 | CO/N=C/c1ccc(Sc2ccccc2)c([N+](=O)[O-])c1 | inactive | inactive | – | inactive | – | 6.03% [at 17.1 µM, percent relative to cAMP agonist control] | -14.9% [at 30.8 µM] | –
6 | CCOC(=O)c1ccc(NC(=O)Cn2nc(C)c3nn(-c4ccc(Cl)cc4)c(C)c3c2=O)cc1 | inactive | inactive | inactive | inactive | inactive | – | – | –
7 | CC(C)N1CCc2c(sc(NC(=O)c3ccc(S(=O)(=O)N4CCCCC4C)cc3)c2C(N)=O)C1 (stereo not given) | 89.1 µM (active) | inactive | – | inactive | – | 4.64% [at 17.1 µM, percent relative to cAMP agonist control] | 3.44% [at 30.8 µM] | –
8 | CCC(=Cc1ccccc1OC)c1ccncc1 | inactive | inactive | inactive | inactive | inactive | – | – | –
9 | Clc1ccc(NCc2nc3ccccc3n2CCOc2ccccc2)cc1 | inactive | inactive | inactive | – | inactive | – | – | inactive [at 12.7 µM]
10 | COc1ccc2c(c1)c1nnc(SCC(=O)NC3CC3)nc1n2C | inactive | inactive | inactive | 84.9 µM (active) | inactive | – | – | –
11 | O=C(CCN1C(=O)/C(=C/c2cccs2)SC1=S)Nc1ccc(C(=O)O)c(O)c1 | 79.4 µM (active) | inactive | – | inactive | – | 0.91% [at 17.1 µM, percent relative to cAMP agonist control] | 19.6% [at 30.8 µM] | –
12 | COc1cc2c(C#N)c(N3CCCC3)nc(N)c2c(N)n1 | 37.9 µM (active) | inactive | inactive | inactive | inactive | – | – | –
13 | CCOc1c(O)ccc(/C=C2\SC(=S)NC2=O)c1[N+](=O)[O-] | 37.9 µM (active) | inactive | inactive | inactive | inactive | – | – | –
14 | O=C(COC(=O)CNC(=O)c1ccc(Cl)cc1Cl)NCc1ccco1 | inactive | inactive | – | inactive | – | 5.36% [at 17.1 µM, percent relative to cAMP agonist control] | 9.24% [at 30.8 µM] | –
15 | CCn1c(C(=O)N2CCCC(C(=O)N3CCN(c4cc(C)ccc4C)CC3)C2)cc2sccc21 (stereo not given) | inactive | inactive | inactive | – | inactive | – | – | inactive [at 12.7 µM]
16 | CC(=O)N(C(C)=O)N1C(=O)c2cccc3c(N4CCOCC4)ccc(c23)C1=O | inactive | inactive | – | inactive | – | 18.1% [at 17.1 µM, percent relative to cAMP agonist control] | 16.3% [at 30.8 µM] | –
17 | CCOC(=O)C1C(=O)C=C(c2ccccc2)CC1c1ccccc1 (stereo not given) | inactive | inactive | – | inactive | – | 12.3% [at 17.1 µM, percent relative to cAMP agonist control] | -11.6% [at 30.8 µM] | –
18 | CC1CN(S(=O)(=O)c2cccc(C(=O)Nc3ccccc3N3CCOCC3)c2)CC(C)O1 (stereo not given) | inactive | inactive | – | inactive | – | 3.24% [at 17.1 µM, percent relative to cAMP agonist control] | -5.5% [at 30.8 µM] | –
19 | CCc1ccc(NC(=O)CSc2nnc(Cc3cccn3C)n2-c2ccc(OC)cc2)cc1 | inactive | inactive | – | inactive | – | 15.3% [at 17.1 µM, percent relative to cAMP agonist control] | -10.1% [at 30.8 µM] | –
20 | COc1ccc(-n2c(SCC(=O)Nc3nccs3)nc3c(c2=O)SC(C)C3)cc1 (stereo not given) | inactive | inactive | inactive | inactive | inactive | – | – | –
21 | COc1cc(C=NNc2ccc(S(=O)(=O)Nc3ccccc3C(=O)O)cc2[N+](=O)[O-])ccc1O | 20 µM (active) | inactive | – | inactive | – | -6.92% [at 17.1 µM, percent relative to cAMP agonist control] | -11.1% [at 30.8 µM] | –
22 | Cc1ccc(Cl)c2c1N[C@@H](c1ccc(C(=O)O)cc1)[C@H]1CC=C[C@@H]21 | 84.9 µM (active) | inactive | inactive | inactive | inactive | – | – | –
23 | CCN1C(=O)/C(=C/c2ccc(N3CCCC3)cc2)NC1=S | inactive | inactive | – | inactive | – | 1.83% [at 17.1 µM, percent relative to cAMP agonist control] | 97.9% [at 30.8 µM] | –
24 | CC(=O)Nc1ccc(NS(=O)(=O)c2cn(C)c(=O)n(C)c2=O)cc1 | inactive | inactive | – | inactive | – | 8.18% [at 17.1 µM, percent relative to cAMP agonist control] | 9.16% [at 30.8 µM] | –

Row | SMILES | Potency [1] | Potency [2] | Potency [3] | Potency [4] | Potency [5] | activation [3] | activity change, negative = inhibition [5] | outcome [4]
25 | COc1ccc(/C=C/C(=O)NC2CCS(=O)(=O)C2)cc1 (stereo not given) | inactive | inactive | inactive | inactive | inactive | – | – | –
26 | O=c1cc(CSc2ccccc2)nc(-c2ccncc2)[nH]1 | inactive | inactive | inactive | inactive | inactive | – | – | –
27 | Cc1ccc(S(=O)(=O)Nc2ccccc2C=Nc2cccc(C)c2C)cc1 | inactive | inactive | inactive | inactive | inactive | – | – | –
28 | CCOC(=O)Cn1c(-c2cccs2)cc2cc(Cl)ccc21 | inactive | inactive | inactive | – | inactive | – | – | inactive [at 12.7 µM]
29 | Cc1ccc(N(Cc2cccs2)C(=O)c2ccccc2Cl)cc1 | inactive | inactive | inactive | inactive | inactive | – | – | –
30 | CC1CN(C(=O)N2CCOCC2)CCN1C(=O)N1CCOCC1 (stereo not given) | inactive | inactive | inactive | inactive | inactive | – | – | –
31 | CCCCCNC(=O)C(c1cc2ccccc2o1)n1c(=O)c(-c2ccco2)nc2ccccc21 (stereo not given) | 16.9 µM (active) | inactive | inactive | 10.7 µM (active) | inactive | – | – | –
32 | COc1ccc(CNC(=O)C(=O)Nc2ccc(OC)cc2OC)cc1 | inactive | inactive | inactive | inactive | inactive | – | – | –
33 | CC(C)(C)NC(=O)NC(=O)CN1CCc2ccccc21 | inactive | inactive | – | inactive | – | 4.54% [at 17.1 µM, percent relative to cAMP agonist control] | 5.54% [at 30.8 µM] | –
34 | O=C(O)c1[nH]c2ccccc2c1C(c1cc(Cl)cc([N+](=O)[O-])c1O)c1c(C(=O)O)[nH]c2ccccc12 | 37.9 µM (active) | inactive | inactive | inactive | inactive | – | – | –
35 | COc1cc2c(cc1OC)-c1cc(NCc3ccccn3)nc(=O)n1CC2 | 37.9 µM (active) | inactive | inactive | inactive | inactive | – | – | –
36 | Cc1ccccc1NC1=C/C(=N\S(=O)(=O)c2ccc(C(=O)O)cc2)c2ccccc2C1=O | 14.1 µM (active) | inactive | – | inactive | – | 1.42% [at 17.1 µM, percent relative to cAMP agonist control] | -15% [at 30.8 µM] | –
37 | NS(=O)(=O)c1cc(C(=O)NC2CCSc3ccccc32)ccc1Cl (stereo not given) | 13.5 µM (active) | inactive | inactive | 30.1 µM (active) | inactive | – | – | –
38 | Cc1ccc(C2C(C#N)=C3N=C(N)c4ccccc4N3C3=C2C(=O)CCC3)cc1 (stereo not given) | inactive | inactive | – | inactive | – | 5.16% [at 17.1 µM, percent relative to cAMP agonist control] | -7.3% [at 30.8 µM] | –
39 | O=C1NC(=O)C2(CCC(C(=O)O)C2)N1 (stereo not given) | inactive | inactive | – | inactive | – | 11.7% [at 17.1 µM, percent relative to cAMP agonist control] | 14.4% [at 30.8 µM] | –
40 | O=C(O)c1ccc(S(=O)(=O)/N=C2\C=C(Nc3ccccc3F)C(=O)c3ccccc32)cc1 | 30.1 µM (active) | inactive | inactive | inactive | inactive | – | – | –
41 | Nc1ncnc2c1ncn2[C@@H]1O[C@H](C(=O)N[C@H]2c3ccccc3C[C@H]2OC=O)[C@@H](O)[C@H]1O | inactive | inactive | inactive | inactive | inactive | – | – | –
42 | Oc1ccc(N=Cc2c(O)ccc3ccccc23)cc1 | inactive | inactive | – | inactive | – | 11.7% [at 17.1 µM, percent relative to cAMP agonist control] | -17% [at 30.8 µM] | –
43 | COCCN(CCOC)Cc1cc(=O)oc2cc(C)c(C)cc12 | inactive | inactive | – | inactive | – | 2.1% [at 17.1 µM, percent relative to cAMP agonist control] | -13% [at 30.8 µM] | –
44 | Cc1ccc(/C=C2\SC(=S)N(NS(=O)(=O)c3ccc(C)cc3)C2=O)cc1 | 39.8 µM (active) | inactive | – | inactive | – | 11.9% [at 17.1 µM, percent relative to cAMP agonist control] | -10.4% [at 30.8 µM] | –
45 | CCOC(=O)c1[nH]c(C)c(C(=O)NC(C)(C)C)c1C | inactive | inactive | inactive | inactive | inactive | – | – | –
46 | O=C(NCCN1CCCC1)C(c1ccccc1)c1ccccc1 | inactive | inactive | inactive | inactive | inactive | – | – | –
47 | O=C(/C=C/c1ccco1)c1cccc([N+](=O)[O-])c1 | 42.6 µM (active) | inactive | inactive | inactive | inactive | – | – | –
48 | N#C/C(=C\c1ccc(O)c(O)c1)C(=O)Nc1cccc2ncccc12 | 7.57 µM (active) | inactive | inactive | inactive | inactive | – | – | –
